rCAG RNA binder – r(CAG) repeat RNA binding; TO-PRO-1 dye displacement fluorescence; inhibition, % at 3 µM; hit rate 1.3% among 370,000; AID 651821;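 active means inhibition above the plate cutoff, the mean of all test compounds on that plate plus 3 SD, cut at about 35% in these data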;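 further: 0% = DMSO alone and 100% = 100 µM mitoxantrone as full dye displacement; higher means more dye released from RNA so lower well fluorescence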
DNMT1 block – inhibitors of human DNMT1 | P26358 | hit rate 0.83% among 360,000 | DNMT1 molecular beacon, Hinp1I cleavage, fluorescence | inhibition (reported as % activation of signal), % at 10 µM; in the data active means inhibition above about 50%
MBD2 DNA inh – inhibitors of human MBD2 binding to methylated oligonucleotide. TR-FRET. AID 686964. inhibition, % at 4.4 µM. Q9UBB5. hit rate 0.31% among 370,000; in the data active means inhibition above about 13%
Target sequence (Q9UBB5 whole entry, looked up): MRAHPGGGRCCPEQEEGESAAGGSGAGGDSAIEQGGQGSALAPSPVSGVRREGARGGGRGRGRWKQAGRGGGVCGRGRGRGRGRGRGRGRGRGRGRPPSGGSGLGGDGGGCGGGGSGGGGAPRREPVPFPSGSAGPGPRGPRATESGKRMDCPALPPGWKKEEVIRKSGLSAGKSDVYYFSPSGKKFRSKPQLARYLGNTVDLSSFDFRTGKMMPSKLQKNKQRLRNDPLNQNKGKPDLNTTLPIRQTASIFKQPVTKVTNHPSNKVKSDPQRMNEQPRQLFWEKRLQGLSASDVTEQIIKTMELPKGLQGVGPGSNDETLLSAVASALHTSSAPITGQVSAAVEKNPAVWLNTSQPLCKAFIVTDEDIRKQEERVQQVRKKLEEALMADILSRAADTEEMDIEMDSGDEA
LEDGF integ inh – blocks HIV-1 LEDGF/p75-dependent DNA integration. TR-FRET IN-LEDGF/p75 DNA integration, Eu/Cy5. inhibition, % at 3.7 µM. hit rate 0.64% among 370,000. AID 743269;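 active means inhibition above the screen-wide mean plus 3 SD, cut at about 13% in these data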;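 further: signal is the Cy5 over europium emission ratio at 671 and 618 nm; 0% = plate median of compound wells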
UHRF1 MBD2 ctr – human UHRF1 methylated DNA binding inhibitors. UHRF1 binding to methylated oligo, TR-FRET. inhibition, % at 4.4 µM. hit rate 0.75% among 370,000. AID 687016; in the data active means inhibition above about 21%;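 further: UHRF1 SRA domain binding a hemimethylated CpG hairpin DNA probe; 0% = median of test compound wells and 100% = reference inhibitor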
PG9 binder – binds the HIV-1 gp120 antibody PG9; TR-FRET gp120-PG9 antibody binding; hit rate 0.43% among 360,000; AID 624416; inhibition, % at 6.7 µM; in the data active means inhibition above about 8.5%
DNMT1 inh conf – confirmation of human DNMT1 inhibitors. shares compounds with DNMT1 block. DNMT1 molecular beacon HinP1I cleavage, fluorescence. inhibition, % at 10 µM. hit rate 8% among 2,300;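 active means average inhibition of at least 30% in the single-concentration confirmation test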
DNMT1 interf – beacon fluorescence artifact counter-screen | shares compounds with DNMT1 block | DNMT1 molecular beacon spectral interference counterscreen, fluorescence 485/520 | activation (fluorescence interference), % at 10 µM | hit rate 1% among 2,300 | AID 602387;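 active means activation of at least 30% at 10 µM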;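 further: DNMT1 catalytic domain with a HinP1I cleavage step and a FAM/dabcyl DNA beacon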
Starred values were filed as active, the others as inactive. Most compounds without a hit are left out; they make up all but 3.5% or so of the library.

`CCC1(C)NC(=O)N(CC(=O)Nc2sc3c(c2C(=O)OC)CCCCC3)C1=O` (stereo not given) gave rCAG RNA binder 10.4, DNMT1 block -6.5, MBD2 DNA inh -5.2, LEDGF integ inh 1.8, UHRF1 MBD2 ctr -0.3 and PG9 binder -0.2.
O=C(NCc1ccccc1CN1CCCC1)c1ccc(Cl)c(S(=O)(=O)N2CCCC2)c1 was read as rCAG RNA binder -3.0, DNMT1 block 2.4, MBD2 DNA inh 0.2, LEDGF integ inh 5.7, UHRF1 MBD2 ctr 2.8 and PG9 binder -1.5.
`CC(C)Oc1ccc(S(=O)(=O)N2CCOCC2)cc1NC(=O)Cc1c(F)cccc1Cl` gave rCAG RNA binder -1.4, DNMT1 block 89.5*, MBD2 DNA inh 1.6, LEDGF integ inh 1.7, UHRF1 MBD2 ctr -0.1, PG9 binder -0.7, DNMT1 inh conf 0.8 and DNMT1 interf 1.9.
`COc1cc(/C=C2\SC(=O)N(CC(=O)Nc3ccc(C)cc3)C2=O)cc(Cl)c1OCC(=O)O` gave rCAG RNA binder 32.3, DNMT1 block 90.0*, MBD2 DNA inh -1.6, LEDGF integ inh 3.5, UHRF1 MBD2 ctr -2.1, PG9 binder -1.8, DNMT1 inh conf 3.2 and DNMT1 interf 6.1.
Cc1cccc(C(=O)N[C@H](C(=O)Nc2ccc(S(=O)(=O)NC3=NCCCCC3)cc2)C(C)C)c1 was read as rCAG RNA binder 2.0, DNMT1 block -3.7, MBD2 DNA inh 4.9, LEDGF integ inh 0.8, UHRF1 MBD2 ctr 3.3 and PG9 binder 1.6.
CC(C)C[C@H]1COc2ccc(Cl)cc2S(=O)(=O)N1Cc1cn(Cc2ccc(C(F)(F)F)cc2)nn1 was read as rCAG RNA binder 3.9, MBD2 DNA inh 0.1, LEDGF integ inh -4.2 and UHRF1 MBD2 ctr -2.0.
Screening O=C(COC(=O)c1cccc(S(=O)(=O)N2CCN(c3ccccc3)CC2)c1)NCc1ccco1 returned rCAG RNA binder 11.8, DNMT1 block 68.5*, MBD2 DNA inh 9.5, LEDGF integ inh -0.6, UHRF1 MBD2 ctr 11.1, PG9 binder -0.5, DNMT1 inh conf 6.6 and DNMT1 interf 2.5.
CCCc1nc2ccc(C(=O)OC)cn2c1Cc1ccccc1OC was read as rCAG RNA binder 7.4, MBD2 DNA inh -3.7, LEDGF integ inh 4.3, UHRF1 MBD2 ctr 22.6* and PG9 binder 0.9.
For Cc1cc(NC(=O)c2ccco2)c(=O)n(Cc2cccc(C(F)(F)F)c2)c1 the results were rCAG RNA binder -0.9, DNMT1 block 65.9*, MBD2 DNA inh 0.8, LEDGF integ inh -0.1, UHRF1 MBD2 ctr -0.9, PG9 binder -0.8, DNMT1 inh conf 3.1 and DNMT1 interf 4.7.
Screening O=C(Nc1ccccc1)c1ccccc1CSc1ccccc1 returned rCAG RNA binder -4.0, DNMT1 block -6.5, MBD2 DNA inh 3.5, LEDGF integ inh 2.4, UHRF1 MBD2 ctr 0.9 and PG9 binder 0.8.
For O=C(CCc1ccccc1)N[C@H]1[C@@H](OC(=O)C2CC2)CCC[C@@]12C(=O)N(Cc1ccccc1)c1ccccc12 the results were rCAG RNA binder 2.9, MBD2 DNA inh 0.7, LEDGF integ inh 1.3 and UHRF1 MBD2 ctr 0.5.
For Cc1ccccc1CN1CCN(c2nc3ccccc3s2)CC1 the results were rCAG RNA binder 1.8, DNMT1 block 4.3, MBD2 DNA inh 7.5, LEDGF integ inh -4.1, UHRF1 MBD2 ctr 2.9 and PG9 binder 0.4.
Clc1ccc2nc(-c3ccco3)c(Cc3ccccc3)n2c1 was read as rCAG RNA binder 20.8, DNMT1 block 63.8*, MBD2 DNA inh 5.8, LEDGF integ inh 6.2, UHRF1 MBD2 ctr 15.8, PG9 binder 0.1, DNMT1 inh conf 5.2 and DNMT1 interf 2.8.
For CCOc1cc2c(C#N)c(N(CC)CC)nc(N)c2c(N)n1 the results were rCAG RNA binder 23.6, DNMT1 block 85.4*, MBD2 DNA inh -12.7, LEDGF integ inh 1.2, UHRF1 MBD2 ctr -9.3, PG9 binder -1.1, DNMT1 inh conf 6.1 and DNMT1 interf 6.5.
CCCN(CC1CC1)c1nc(N)c2c(N)nc(OC)cc2c1C#N was read as rCAG RNA binder 7.7, DNMT1 block 52.0*, MBD2 DNA inh -3.3, LEDGF integ inh -3.8, UHRF1 MBD2 ctr -1.0, PG9 binder -0.5, DNMT1 inh conf 9.7 and DNMT1 interf 7.0.
`CCN(C(=O)CSc1ncccn1)c1c(N)n(Cc2ccccc2)c(=O)[nH]c1=O` gave rCAG RNA binder 1.5, DNMT1 block 0.9, MBD2 DNA inh 0.4, LEDGF integ inh -4.3, UHRF1 MBD2 ctr -0.3 and PG9 binder 0.3.
For CC(/C=N\NC(=O)c1cc(C)oc1C)=C\c1ccccc1 the results were rCAG RNA binder -3.5, DNMT1 block 72.0*, MBD2 DNA inh 2.5, LEDGF integ inh -1.0, UHRF1 MBD2 ctr -3.9, PG9 binder -3.2, DNMT1 inh conf 4.1 and DNMT1 interf 4.2.
Screening CC(=O)NCCNC(=O)c1ccc(CSc2nc3ccccc3s2)cc1 returned rCAG RNA binder 4.1, DNMT1 block -14.0, MBD2 DNA inh -3.2, LEDGF integ inh 4.5, UHRF1 MBD2 ctr 2.0 and PG9 binder -1.5.
Screening Cc1cc(=O)oc2cc(OCC(=O)N/N=C/c3ccccc3O)ccc12 returned rCAG RNA binder 2.7, DNMT1 block 61.5*, MBD2 DNA inh 1.1, LEDGF integ inh 5.6, UHRF1 MBD2 ctr 1.6, PG9 binder -1.9, DNMT1 inh conf 1.5 and DNMT1 interf -1.8.
For CC(C)CC(=O)C1CCCN(C(=O)c2ccc3oc(Cc4ccccc4)nc3c2)C1 (stereo not given) the results were rCAG RNA binder -12.7, DNMT1 block 1.2, MBD2 DNA inh -3.6, LEDGF integ inh -1.9, UHRF1 MBD2 ctr -0.5 and PG9 binder -2.8.
Screening COc1cccc(/C=N/Nc2ncnc3c2[nH]c2ccc(C)cc23)c1OC returned rCAG RNA binder 9.3, DNMT1 block 60.2*, MBD2 DNA inh 2.5, LEDGF integ inh 3.4, UHRF1 MBD2 ctr 0.1, PG9 binder -1.0, DNMT1 inh conf 0.8 and DNMT1 interf -2.8.
Cc1ccc(N(CC(=O)NC2CCCCC2)S(=O)(=O)c2cccs2)cc1 was read as rCAG RNA binder -0.8, DNMT1 block 2.1, MBD2 DNA inh 5.4, LEDGF integ inh -5.0, UHRF1 MBD2 ctr 5.5 and PG9 binder -1.5.
For COc1cc(/C=C/C(=O)c2ccc(NS(=O)(=O)c3ccc(C)cc3)cc2)ccc1OC(F)F the results were rCAG RNA binder 19.1, DNMT1 block -11.1, MBD2 DNA inh 4.8, LEDGF integ inh -3.0, UHRF1 MBD2 ctr 1.4 and PG9 binder -0.1.
`COc1ccc(C(O)c2ncc(-c3ccccc3)[nH]2)c(OC)c1` (stereo not given) gave rCAG RNA binder 2.8, DNMT1 block 0.1, MBD2 DNA inh 1.8, LEDGF integ inh 0.7, UHRF1 MBD2 ctr -2.5 and PG9 binder 0.0.
Screening CC(=O)N1CCN(C(=O)c2cc(C)oc2C)CC1 returned rCAG RNA binder 2.1, DNMT1 block 2.9, MBD2 DNA inh 2.4, LEDGF integ inh -3.5, UHRF1 MBD2 ctr -0.9 and PG9 binder -0.7.
C[C@@H](C(=O)Nc1nccs1)N1C(=O)C2CC=CCC2C1=O (stereo not given in full) was read as rCAG RNA binder 3.6, DNMT1 block 60.1*, MBD2 DNA inh -1.7, LEDGF integ inh 2.1, UHRF1 MBD2 ctr 2.3, PG9 binder -0.4, DNMT1 inh conf -1.3 and DNMT1 interf 4.1.
